PubChem BioAssay AID1159580 (chemical genetic matrix, 2015)
About 2,000 (36%) of roughly 5,500 compounds were called active. Another 18% or so got no clear call; they are omitted. Rule as the data show it: active = normalized growth mostly below about 0.91 (no sharp cut-off); inconclusive = no clear call, values can overlap the other calls; inactive = mostly above about 0.92. Some of the results follow.

Test: chemical genetic growth profiling, strain panel (AID 1159580);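 also: tested at 20 µM; growth read once vehicle control cultures reached saturation at 30 °C; 1 = growth at the plate median or of vehicle wells; lower values mean less growth of the strain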
Settings: S. cerevisiae deletion strains, growth OD
[1] = locus YAR019C, strain CDC15, active compounds read low
[2] = locus YBL105C, strain PKC1, active compounds read low
[3] = locus YBR135W, strain CKS1, active compounds read low
[4] = locus YBR136W, strain MEC1, active compounds read low
[5] = locus YBR160W, strain CDC28, active compounds read low
[6] = locus YDL017W, strain CDC7, active compounds read low
[7] = locus YDL028C, strain MPS1, active compounds read low
[8] = locus YDL101C, strain DUN1, active compounds read low
[9] = locus YDL108W, strain KIN28, active compounds read low
[10] = locus YDL132W, strain cdc53, active compounds read low
[11] = locus YDL214C, strain PRR2, active compounds read low
[12] = locus YDR052C, strain DBF4, active compounds read low
[13] = locus YDR054C, strain cdc34, active compounds read low
[14] = locus YDR226W, strain ADK1, active compounds read low
[15] = locus YDR477W, strain SNF1, active compounds read low
[16] = locus YER123W, strain YCK3, active compounds read low
[17] = locus YER133W, strain GLC7, active compounds read low
[18] = locus YFL009W, strain cdc4, active compounds read low
[19] = locus YFL029C, strain CAK1, active compounds read low
[20] = locus YFR003C, strain YPI1, active compounds read low
[21] = locus YFR019W, strain FAB1, active compounds read low
[22] = locus YFR028C, strain CDC14, active compounds read low
[23] = locus YGR040W, strain KSS1, active compounds read low
[24] = locus YGR052W, strain FMP48, active compounds read low
[25] = locus YGR092W, strain DBF2, active compounds read low
[26] = locus YHR030C, strain SLT2, active compounds read low
[27] = locus YHR079C, strain IRE1, active compounds read low
[28] = locus YHR082C, strain KSP1, active compounds read low
[29] = locus YHR205W, strain SCH9, active compounds read low
[30] = locus YIL147C, strain SLN1, active compounds read low
[31] = locus YJL095W, strain BCK1, active compounds read low
[32] = locus YJL128C, strain PBS2, active compounds read low
[33] = locus YJL157C, strain FAR1, active compounds read low
[34] = locus YJR016C, strain ILV3, active compounds read low
[35] = locus YJR066W, strain TOR1 (second series), active compounds read low
[36] = locus YJR066W, strain TOR1, active compounds read low
[37] = locus YKL048C, strain ELM1, active compounds read low
[38] = locus YKL067W, strain YNK1, active compounds read low
[39] = locus YKL193C, strain SDS22, active compounds read low
[40] = locus YKL203C, strain TOR2, active compounds read low
[41] = locus YLR113W, strain HOG1, active compounds read low
[42] = locus YLR133W, strain CKI1, active compounds read low
[43] = locus YLR403W, strain SFP1, active compounds read low
[44] = locus YML070W, strain DAK1, active compounds read low
[45] = locus YMR001C, strain CDC5, active compounds read low
[46] = locus YMR205C, strain PFK2 (second series), active compounds read low
[47] = locus YMR277W, strain FCP1, active compounds read low
[48] = locus YNL006W, strain LST8, active compounds read low
[49] = locus YNL020C, strain ARK1, active compounds read low
[50] = locus YNL161W, strain CBK1, active compounds read low
[51] = locus YNL183C, strain NPR1, active compounds read low
[52] = locus YNL207W, strain RIO2, active compounds read low
[53] = locus YNL222W, strain SSU72, active compounds read low
[54] = locus YNL307C, strain MCK1 (second series), active compounds read low
[55] = locus YOL078W, strain AVO1, active compounds read low
[56] = locus YOL136C, strain PFK27, active compounds read low
[57] = locus YOR061W, strain CKA2, active compounds read low
[58] = locus YOR119C, strain RIO1, active compounds read low
[59] = locus YOR231W, strain MKK1, active compounds read low
[60] = locus YOR329C, strain SCD5, active compounds read low
[61] = locus YPL031C, strain PHO85, active compounds read low
[62] = locus YPL153C, strain RAD53, active compounds read low
[63] = locus YPL204W, strain HRR25, active compounds read low
[64] = locus YPL209C, strain IPL1, active compounds read low
[65] = locus YPR025C, strain CCL1, active compounds read low
[66] = locus YPR106W, strain ISR1, active compounds read low
[67] = locus YPR111W, strain DBF20, active compounds read low
[68] = strain NNK1, active compounds read low
[69] = strain TSCII, active compounds read low
[70] = locus YAL013W, strain DEP1, active compounds read low
[71] = locus YBR229C, strain ROT2, active compounds read low
[72] = locus YDR150W, strain NUM1, active compounds read low
[73] = locus YEL061C, strain CIN8, active compounds read low
[74] = locus YGR078C, strain PAC10, active compounds read low
[75] = locus YHR087W, strain rtc3, active compounds read low
[76] = locus YJR043C, strain POL32, active compounds read low
[77] = locus YJR075W, strain HOC1, active compounds read low
[78] = locus YLR039C, strain RIC1, active compounds read low
[79] = locus YLR058C, strain SHM2 (second series), active compounds read low
[80] = locus YLR085C, strain ARP6, active compounds read low
[81] = locus YLR262C, strain YPT6, active compounds read low
[82] = locus YML094W, strain GIM5, active compounds read low
[83] = locus YMR219W, strain ESC1, active compounds read low
[84] = locus YMR263W, strain SAP30, active compounds read low
[85] = locus YNL153C, strain GIM3, active compounds read low
[86] = locus YNL298W, strain CLA4 (second series), active compounds read low
[87] = locus YNL322C, strain KRE1, active compounds read low
[88] = locus YNR030W, strain Alg12, active compounds read low
[89] = locus YPL055C, strain LGE1, active compounds read low
[90] = locus YPL241C, strain CIN2, active compounds read low
[91] = locus YPR135W, strain CTF4, active compounds read low

Measured: normalized growth

CCCCCCCCCCCCSc1ncn[nH]1
inactive: [1] 0.985 | [2] 0.976 | [3] 0.968 | [4] 0.973 | [5] 0.971 | [6] 0.977 | [7] 0.976 | [8] 0.975 | [9] 0.969 | [10] 0.976 | [11] 0.735 | [12] 0.975 | [13] 0.98 | [14] 0.968 | [15] 0.734 | [16] 0.645 | [17] 0.88 | [18] 0.971 | [19] 0.981 | [20] 0.977 | [22] 0.977 | [23] 0.817 | [25] 0.595 | [30] 0.978 | [32] 0.939 | [33] 0.728 | [34] 0.975 | [35] 0.738 | [37] 0.821 | [38] 0.85 | [39] 0.976 | [40] 0.731 | [44] 0.789 | [45] 0.976 | [46] 0.771 | [47] 0.975 | [48] 0.986 | [50] 0.981 | [52] 0.978 | [53] 0.972 | [55] 0.973 | [56] 0.723 | [57] 0.84 | [58] 0.655 | [60] 0.984 | [64] 0.982 | [65] 0.972 | [66] 0.991 | [67] 0.973 | [68] 0.983 | [69] 0.975
active: [21] 0.443 | [24] 0.511 | [26] 0.135 | [27] 0.254 | [28] 0.209 | [29] 0.294 | [31] 0.279 | [36] 0.297 | [41] 0.479 | [42] 0.566 | [43] 0.447 | [49] 0.523 | [51] 0.444 | [54] 0.478 | [59] 0.439 | [61] 0.542 | [62] 0.556 | [63] 0.556 | locus YPL256C, strain CLN2, active compounds read low 0.318

CCCCCCCCCCCCSc1nnc(N)s1
inactive: [70] 1.01 | [71] 0.994 | [8] 1.05 | [72] 1.01 | [73] 1 | [74] 0.999 | locus YGR229C, strain SMI1, active compounds read low 0.977 | [26] 0.964 | [75] 1.02 | locus YJL187C, strain SWE1, active compounds read low 0.995 | [76] 0.984 | [77] 1.01 | [78] 0.981 | [79] 0.991 | [80] 0.953 | [81] 1 | [82] 1.12 | [83] 0.996 | [84] 0.968 | locus YMR307W, strain GAS1, active compounds read low 0.933 | [85] 1.02 | [86] 0.976 | [87] 0.983 | [88] 1.02 | [89] 1.02 | [90] 0.978 | [91] 1.21

NC(=NS(=O)(=O)c1cc(Cl)c(Oc2ccc([N+](=O)[O-])cc2Cl)c(Cl)c1)c1cccnc1
inactive: [70] 1 | [71] 0.993 | [8] 0.976 | [72] 0.948 | [73] 1.01 | [74] 1 | [26] 0.924 | [75] 1.01 | [76] 1 | [77] 0.992 | [78] 1.09 | [79] 1.01 | [80] 1.05 | [81] 1.09 | [82] 1.01 | [83] 0.997 | [84] 0.95 | locus YNL128W, strain TEP1, active compounds read low 1.02 | [85] 0.992 | [86] 1.02 | [87] 1.01 | [88] 1.01 | [89] 0.912 | [90] 1.01 | [91] 0.96

O=C(OCc1ccccc1Br)c1cc([N+](=O)[O-])cc([N+](=O)[O-])c1
inactive: [1] 0.973 | [2] 0.986 | [3] 0.969 | [4] 0.98 | [5] 0.988 | [6] 0.984 | [7] 0.981 | [8] 0.985 | [9] 0.969 | [10] 0.961 | [11] 0.846 | [12] 0.984 | [13] 0.965 | [14] 0.981 | [15] 0.841 | [16] 0.84 | [17] 0.888 | [18] 0.983 | [19] 0.975 | [20] 0.977 | [21] 0.905 | [22] 0.974 | [23] 0.868 | [24] 0.871 | [25] 0.757 | [26] 0.92 | [27] 0.96 | [28] 0.923 | [29] 0.83 | [30] 0.976 | [31] 0.92 | [32] 0.944 | [33] 0.825 | [34] 0.973 | [35] 0.781 | [36] 0.885 | [37] 0.922 | [38] 0.876 | locus YKL101W, strain HSL1, active compounds read low 0.88 | [39] 0.974 | [40] 0.939 | [41] 0.892 | [42] 0.887 | [43] 0.857 | [44] 0.825 | [45] 0.967 | [46] 0.842 | [47] 0.988 | [48] 0.974 | [49] 0.869 | [50] 0.988 | [51] 0.947 | [52] 0.966 | [53] 0.989 | [54] 0.877 | [55] 0.978 | [56] 0.867 | [57] 0.809 | [58] 0.952 | [59] 0.937 | [60] 0.973 | [61] 0.876 | [62] 0.866 | [63] 0.86 | [64] 0.984 | [65] 0.982 | [66] 0.976 | [67] 0.973 | [68] 0.977 | [69] 0.976
